# The campaign covered roughly 1,400 compounds. About 380 (27%) were called active.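 Rule for the calls: active = mean inhibition above 50% across duplicate retests at 10 µM; inactive = the rest.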 The list shows a part of the results.
# Assay: yeast NALP1 reporter signal suppression – S. cerevisiae, luminescence, single concentration, NALP1 inhibitor project, confirmation (AID 488841);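 note: plate controls were DMSO in galactose medium for no effect and cells in plain SD medium for full effect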
# Settings: S. cerevisiae NALP1/ASC/Caspase-1 reporter, beta-gal luminescence; at 10 µM; stronger effect = higher value
row,Structure (SMILES),inhibition
1,CN(C)C(CNC(=O)CCCOc1ccccc1)c1ccco1 (configuration not stated),30.6% (inactive)
2,O=C(CCSc1nc2cc(Cl)ccc2o1)N1CCOCC1,24.1% (inactive)
3,Cc1cc(=O)oc2cc(OCC(=O)N3CCN(C(=O)c4ccco4)CC3)ccc12,21.1% (inactive)
4,CCOC(=O)CCCNC(=O)COC(=O)c1ccc(O)cc1,23.1% (inactive)
5,Cc1cc(N2CCOCC2)ccc1/C=C\[N+](=O)[O-],41.6% (inactive)
6,Cc1cc(/C=C2/SC(=S)N(c3ccc([N+](=O)[O-])cc3)C2=O)c(C)n1-c1cccnc1,34.9% (inactive)
7,CCOc1ccccc1N1CCN(C(=O)CCCc2nc3ccccc3s2)CC1,52.9% (active)
8,CC(C)CCN(C(=O)Nc1ccccc1)C(C)c1cccs1 (configuration not stated),29.9% (inactive)
9,CN(C)CCNC=C(C(=O)Nc1ccc(Cl)cc1Cl)C(=O)Nc1ccc(Cl)cc1Cl,38.9% (inactive)
10,S=C1SCN(Cc2cccnc2)CN1Cc1cccnc1,76% (active)
11,O=C(Nc1ccc2c(c1)Cc1ccccc1-2)c1ccncc1,64.8% (active)
12,OCCn1c(-c2ccc(F)cc2)csc1=Nc1ccccc1,27.4% (inactive)
13,CSc1ccc(CN(C)CC(=O)Nc2ccc(C)cc2Br)cc1,47.1% (inactive)
14,CCOC(=O)c1c(C(F)(F)C(F)(F)C(F)(F)C(F)(F)F)n[nH]c1C,30% (inactive)
15,O=C(/C=C/Sc1ccccc1)c1ccc(Cl)cc1,38.4% (inactive)
16,CCOc1cc(CNCc2ccncc2)cc(Br)c1OCc1ccc(F)cc1,69.7% (active)
17,CCOc1ccc(N2C(=O)CC(N)C2=O)cc1 (configuration not stated),64.3% (active)
18,c1ccc(CCNc2nc(-c3cccnc3)cs2)cc1,32.7% (inactive)
19,CCN(CC)c1ccc(N=Cc2ccc([N+](=O)[O-])o2)cc1,64.2% (active)
20,O=C(Nc1ccc(C#Cc2ccccc2)cc1)C1CC1,56.5% (active)
21,C/C(=N/Nc1ccc([N+](=O)[O-])cc1)c1ccc(C)cc1C,49% (inactive)
22,O=C(CN1CCSC1=NCc1ccccc1)c1ccc(Cl)c(Cl)c1,52.2% (active)
23,CC1CCCCN1C(=S)NCCc1ccccc1 (configuration not stated),47.7% (inactive)
24,COC(=O)c1c(NC(NC(=O)C(C)C)C(Cl)(Cl)Cl)sc2c1CCC2 (configuration not stated),21% (inactive)
25,O=C(O)CC(Cn1cnnn1)c1ccccc1 (configuration not stated),25.9% (inactive)
26,CCOc1ccccc1N/C=C(\C#N)c1nc2ccccc2n1C,12.5% (inactive)

row,Structure (SMILES),inhibition
1,O=C1N/C(=N\N=C\c2cccnc2)SC1Cc1ccc(SC(F)F)cc1 (configuration not stated),24.2% (inactive)
2,O=C(N/N=C/c1cc2c3c(c1O)CCCN3CCC2)c1ccccc1O,25.8% (inactive)
3,CCN(c1ccccc1)S(=O)(=O)c1cc(NC(=O)Nc2ccccc2C#N)ccc1Cl,17.4% (inactive)
4,Cc1c(N)c(C(C)(C)C)cc(C(C)(C)C)c1[N+](=O)[O-],29.1% (inactive)
5,CCOC(=O)c1c(C)[nH]c(N=Nc2cccc(C)c2)c1C,46.4% (inactive)
6,COc1ccc(/C=N/N2CCOCC2)cc1COc1ccc(Cl)cc1,51.8% (active)
7,COc1cc(/C=C2/CCc3ccccc3C2=O)cc(OC)c1OC,53% (active)
8,O=C(CN1CCc2ccccc2C1)NCc1ccco1,18.9% (inactive)
9,C=C(C)COc1ccc2c(CC)cc(=O)oc2c1C,63.1% (active)
10,CC(C)(C)c1cc(C(=O)O)n[nH]1,-1.95% (inactive)
11,Cc1ccccc1-c1ccc(C(=O)Nc2cccc(F)c2)o1,52.9% (active)
12,CC1(C)CC(=O)c2cc(C(=O)O)c(=O)n(-c3ccccc3)c2C1,32% (inactive)
13,O=C(NCCCN1CCc2ccccc2C1)Nc1ccc(Br)cc1,25.1% (inactive)
14,CC1(C)CC(=O)C2=C(C1)OC(N)=C([N+](=O)[O-])C2c1cccs1 (configuration not stated),42.5% (inactive)
15,COc1cccc(N2CCN(C3CCCC(C)C3)CC2)c1 (configuration not stated),25.3% (inactive)
16,CSCc1ccc(C(=O)Nc2cc(C)cc(C)c2)cc1,76% (active)
17,CCOc1cc(CNC2CCCC2)cc(Cl)c1OCc1ccc(F)cc1,50.7% (active)
18,Clc1ccc(C2=NNC(=NCc3ccc4c(c3)OCO4)SC2)cc1,27.9% (inactive)
19,O=C(c1cccc(F)c1)N1CCN(c2cc(N3CCCCC3)c(F)cc2[N+](=O)[O-])CC1,46.2% (inactive)
20,O=C(Nc1cccc(N=Cc2cc(Br)cc(Br)c2O)c1)c1ccco1,39.2% (inactive)
21,O=C(O)c1cccnc1C(=O)N1CCc2c([nH]c3ccccc23)C1C(F)(F)F (configuration not stated),0.7% (inactive)
22,CN1/C(=C\C(=O)c2cccs2)C(C)(C)c2ccccc21,35.5% (inactive)
23,Cc1ccc(-c2cc(NC(=O)CSc3n[nH]c(N)n3)n(-c3ccccc3)n2)cc1,24.2% (inactive)
24,CC1=CC2=NC(=O)/C(=C\c3cccn3CCOc3cccc(C)c3)C(=N)N2O1,76.5% (active)
25,CCOC(=O)/C=C/C(=O)Nc1nccs1,45.4% (inactive)
26,COC(=O)c1cc(=O)n(-c2ccccc2)c(=Nc2ccccc2)s1,49.4% (inactive)

# — PubChem BioAssay AID488841 (Sanford-Burnham Center for Chemical Genomics, 2010)
